Rows were chosen to be rich in hits. Some 6% of all compounds tested hit in one or more screens of this group.
BCR signal inh: blocks chronic active B-cell receptor signaling; ABC-DLBCL IkBa-CBG/CBR reporter, luminescence ratio, 4 h; Potency, µM (top dose mostly 46.1 µM), for the others: at the highest dose activity change, negative = inhibition, most hits filed as inhibitors; actives 0.05% (n = 340,000); AID 493014; active = well fitted inhibition curve with a large enough effect in the signal ratio, with a control signal flat, not every such curve was filed as active; inconclusive = small, poorly fitted or top-dose-only effect, or effect the other way, or a change in a side signal; the % refers to the signal ratio;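 note: potency is the fitted concentration of half-maximal effect; plate controls were basal doxycycline-induced cells for no effect and cells given 10 µM MG132 for full effect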
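Doxycycline induced both beetle luciferases in TMD8 lymphoma cells; IKK-driven degradation limits the IkappaBalpha-fused green signal, while red luminescence normalises for cell number and nonspecific effects. Compounds tested up to 46 uM, 4 hrs.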
D1 agonist: agonists of human D1 dopamine receptor | actives 1% (n = 360,000) | activation, % at 2 µM | HEK293 T-REx D1 cells, calcium flux, agonist mode; in the data active = activation above about 30%; note: 0% is about no effect
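Agonism was scored from calcium flux recorded over 180 s (1 read/s) after pintool compound addition, following a 10-cycle baseline. Cells were inducible force-coupled HEK293 TREx D1, plated overnight at 30 C and loaded with no-wash calcium dye.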
DRD3 antagonist: antagonists of human D3 dopamine receptor. D3R cells, DiscoveRx beta-arrestin luminescence, antagonist mode; active compounds read low. max response, negative = inhibition, %. actives 2.5% (n = 360,000). AID 652054; in the data active = max response below about -50%; inconclusive = no clear call, values can overlap the other calls; note: % is set by controls: 0 for no effect and ±100 for the full control effect
Target sequence (P35462 whole entry, looked up): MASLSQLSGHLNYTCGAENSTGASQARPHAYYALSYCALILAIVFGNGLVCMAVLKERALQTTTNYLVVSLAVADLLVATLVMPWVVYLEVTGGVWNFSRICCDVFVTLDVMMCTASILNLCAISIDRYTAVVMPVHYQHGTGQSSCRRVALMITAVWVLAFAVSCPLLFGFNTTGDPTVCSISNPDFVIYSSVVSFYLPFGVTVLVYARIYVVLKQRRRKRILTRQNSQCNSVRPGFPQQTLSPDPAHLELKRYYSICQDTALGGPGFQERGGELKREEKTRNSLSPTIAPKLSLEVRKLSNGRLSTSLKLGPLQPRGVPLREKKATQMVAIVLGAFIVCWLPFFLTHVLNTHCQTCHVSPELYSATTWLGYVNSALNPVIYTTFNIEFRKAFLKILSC
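Cells expressing the human receptor were seeded at 1500 cells/well, incubated overnight at 37 degrees C in 5% CO2, then exposed to library compounds with dopamine controls for 90 minutes at 37 degrees C before luminescent detection.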
D1 antag: human D1 dopamine receptor antagonism; HEK293 TREx D1 cells, calcium flux, dopamine EC80; active compounds read low; activity change, negative = inhibition, % at 10 µM; actives 3.2% (n = 360,000); in the data active = activity change below about -30%; note: % is set by controls: 0 for no effect and ±100 for the full control effect
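Compound effects on dopamine-evoked calcium signalling were measured in tetracycline-induced HEK293 Trex D1 cells. Dopamine at EC80 followed a 180 s compound pre-read, and fluorescence was tracked kinetically for 180 s more.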
DRD3 agonist: activates the human D3 dopamine receptor | P35462 | D3R DiscoveRx beta-arrestin cells, luminescence, 90 min | max activation, % | actives 0.58% (n = 410,000) | AID 652048; in the data active = max activation above about 30%; note: 0% is about no effect
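Cells at 1500/well, incubated overnight, then treated with pinned compounds (dopamine as control) for 90 min at 37 degrees C. DiscoveRx reagent added for 30 - 60 minutes at room temperature; luminescence read.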
D1 potentiator: enhances dopamine response at the human D1 receptor; actives 0.036% (n = 360,000); HEK293 TREx D1 cells, calcium flux, dopamine EC20 potentiation; AID 504651; P21728; potentiation, % at 10 µM; in the data active = potentiation above about 30%; note: 0% is about no effect
Active calls of the source: *.

`Cc1ccc(NS(=O)(=O)c2ccccc2)c(C)c1` gave D1 agonist 2, D1 antag -6 and D1 potentiator 4.
For COc1ccc(-c2noc(CCC(=O)NCCCN3CCC(C)CC3)n2)cc1 the results were BCR signal inh 14%, D1 agonist 1, DRD3 antagonist 0, D1 antag -2, DRD3 agonist -23 and D1 potentiator -2.
`COc1cc(/C=C2\OC(=O)c3c(OC)cccc32)ccc1O` gave BCR signal inh 9.2µM*, D1 agonist 5, DRD3 antagonist 10, D1 antag 4, DRD3 agonist 7 and D1 potentiator 5.
Screening CCN(C/C=C/c1ccccc1OC)Cc1ccccc1 returned BCR signal inh 5%, D1 agonist -2, DRD3 antagonist -82*, D1 antag -19, DRD3 agonist -25 and D1 potentiator -7.
`CCOC(=O)c1[nH]c(C)c(C(=O)OCC)c1C` gave BCR signal inh inconclusive, D1 agonist 2, DRD3 antagonist -20, D1 antag 9 and DRD3 agonist -2.
O=C(NCc1ccccc1CN1CCCC1)c1cccc(N2CCCC2=O)c1 was read as BCR signal inh inconclusive, D1 agonist 4, DRD3 antagonist 12, D1 antag -37* and DRD3 agonist 0.
Screening O=C(NCCc1csc(-c2ccccc2)n1)c1cccs1 returned BCR signal inh -22%, D1 agonist 5, DRD3 antagonist 13, D1 antag -60*, DRD3 agonist -2 and D1 potentiator -17.
For COc1ccc(C(=O)NC2CC2)cc1OC1CCN(Cc2ccc(F)c(F)c2)CC1 the results were BCR signal inh 6%, D1 agonist 4, DRD3 antagonist 6, D1 antag -1, DRD3 agonist 0 and D1 potentiator -8.
For O=C(Nc1ccc(NC(=O)c2ccc(Cl)c(S(=O)(=O)N3CCOCC3)c2)cc1)c1ccccc1 the results were BCR signal inh 0%, D1 agonist 9, DRD3 antagonist -5, D1 antag 3, DRD3 agonist 4 and D1 potentiator -1.
`Fc1ccc(C2Nc3cccc4cccc(c34)N2)cc1` gave BCR signal inh inconclusive, D1 agonist 3, DRD3 antagonist -75*, D1 antag 4, DRD3 agonist -4 and D1 potentiator -3.
For COc1ccc(-c2csc3ncnc(Nc4ccc(OC)cc4OC)c23)cc1 the results were D1 agonist 0, D1 antag -9, DRD3 agonist -2 and D1 potentiator 0.
CC1CN(c2nc3ccccn3c(=O)c2C=O)CC(C)O1 (stereo unspecified) was read as BCR signal inh -2%, D1 agonist 1, DRD3 antagonist -24, D1 antag -34*, DRD3 agonist -7 and D1 potentiator -3.
For COC(=O)Cn1c(CCS(=O)(=O)c2ccc(Cl)cc2)nc2ccccc21 the results were BCR signal inh 1%, D1 agonist -1, DRD3 antagonist -5, D1 antag 6, DRD3 agonist -6 and D1 potentiator 2.
Screening O=C1NC(=O)c2c(Br)c(Br)c(Br)c(Br)c21 returned DRD3 antagonist -11 and DRD3 agonist 5.
For COc1ccc(CNCCCSc2ncccn2)c(OC)c1 the results were BCR signal inh 8%, D1 agonist 5, DRD3 antagonist -14, D1 antag -5, DRD3 agonist -4 and D1 potentiator -4.
Screening Fc1cccc(Cl)c1CSc1nnc(CNc2ccccc2)o1 returned BCR signal inh inconclusive, D1 agonist 0, DRD3 antagonist 1, D1 antag -41*, DRD3 agonist -6 and D1 potentiator -12.
Screening Cc1ccc(-n2c(C)nc3c(cnn3-c3ccc(C)c(C)c3)c2=O)cc1C returned BCR signal inh -6%, D1 agonist 0, DRD3 antagonist 23, D1 antag 6, DRD3 agonist 1 and D1 potentiator 1.
For O=C(Nc1cccc(Cl)c1)Nc1csc([N+](=O)[O-])c1 the results were BCR signal inh inconclusive, D1 agonist 27, DRD3 antagonist -29, D1 antag -47*, DRD3 agonist 20 and D1 potentiator -4.
Screening COc1ccccc1NC(=O)c1c(C)cc(C)nc1SCC(=O)Nc1cccc(C)c1 returned D1 agonist 72*, D1 antag -1, DRD3 agonist 3 and D1 potentiator 0.
CCCCc1oc2ccc(NS(C)(=O)=O)cc2c1C(=O)c1ccc(OCCCN(CCCC)CCCC)cc1 was read as DRD3 agonist -15.
`COc1ccc(NC(=O)NC2(C(=O)N3CCN4CCCC4C3)CCCCC2)cc1` (stereo unspecified) gave BCR signal inh 12%, D1 agonist 3, DRD3 antagonist 1, D1 antag 3, DRD3 agonist 31* and D1 potentiator -5.
Screening COc1cc(/C=C/CN2CCC(C(=O)NC(c3ccc(F)cc3)c3ccc4ccccc4n3)CC2)ccc1OC(C)=O (stereo unspecified) returned DRD3 antagonist -110* and DRD3 agonist -26.
Screening CCc1cccc(N2C(=O)CSC23C(=O)N(Cc2ccccc2F)c2ccccc23)c1 (stereo unspecified) returned D1 agonist 7, D1 antag 3, DRD3 agonist -15 and D1 potentiator 0.
For CC(=O)c1c(C)[nH]c(C(=O)Nc2cccc(C#N)c2)c1C the results were BCR signal inh 13%, D1 agonist 4, DRD3 antagonist -24, D1 antag -9, DRD3 agonist 4 and D1 potentiator -9.
`C[C@@H]1CN([C@H](C)CO)C(=O)c2cc(C#CC(C)(C)O)cnc2O[C@@H]1CN(C)C(=O)C1CC1` gave DRD3 antagonist -5 and DRD3 agonist 4.
`CC(NC(=O)Nc1ccc([N+](=O)[O-])cc1)C(c1cccs1)N1CCCC1` (stereo unspecified) gave BCR signal inh inconclusive, D1 agonist 175*, DRD3 antagonist -6, D1 antag 159, DRD3 agonist -8 and D1 potentiator 17.
Cc1ccc(C(=O)C2=C(O)C(=O)N(Cc3cccnc3)C2c2cccc(Oc3ccccc3)c2)o1 (stereo unspecified) was read as DRD3 antagonist -69* and DRD3 agonist 2.
`COc1cc(/C=N/NC(=O)C[n+]2ccccc2)cc(OC)c1OC` gave BCR signal inh 0%, D1 agonist 0, DRD3 antagonist 3, D1 antag -9, DRD3 agonist 3 and D1 potentiator -2.

Screening data (PubChem BioAssay)
